In PubChem BioAssay one finds composite z-score data, which are given here for 36 compounds.

The test system of this assay is PRMT1 (protein arginine N-methyltransferase 1). In words: PRMT1 binders on small-molecule microarrays, primary screen, biochemical, small-molecule microarray, 635 nm fluorescence (AID 1088). As to conditions: small-molecule microarray binding, higher = more signal.
Take `C=CCOC(=O)[C@H]1[C@@H]2C(=O)O[C@@H](c3ccccc3)[C@@H](c3ccccc3)N2[C@@H](c2ccc(OCCOC(=O)[C@H]3C[C@H]4C(=O)N5CCC[C@H]5C(=O)N4[C@H]3c3ccc(O)cc3)cc2)[C@]12C(=O)Nc1ccccc12`: the composite z-score stood at 1.54.

`COCCCN1C(=O)[C@@]2(c3ccc([N+](=O)[O-])cc3)CC(=O)N(C3CCCCC3)[C@@H]2c2ccc(CO)cc21` displayed a composite z-score of 0.996. In the case of `CN(C)CCCCCCNC(=O)[C@@H]1C[C@@H]2C(=O)N[C@@H](CCCCN)C(=O)N2[C@@H]1c1cccc(OCCO)c1` it was 1.55; in that of `CC(C)c1ccc(NN2C(C(O)C(c3ccccc3)c3ccccc3)C=CC3C(=O)N(c4ccccc4)C(=O)C32)cc1` (stereo unspecified), 1.56. `C=C(CCCC)C(=O)CC[C@@H](OC(=O)c1cccnc1)c1ccc(CO)o1` returned a composite z-score of 1.55. In the case of `O=C(NCc1ccccc1)[C@@]1(Cc2ccccc2)N=C(c2ccc(OCCCO)cc2)O[C@H]1c1ccccc1` it was 0.982; in that of `COCCOC(=O)N1C(=O)[C@@]2(c3cc(C#Cc4ccc(OC)cc4)ccc31)[C@H](c1ccccc1OCCO)N1[C@H](c3ccccc3)[C@H](c3ccccc3)OC(=O)[C@H]1[C@@H]2C(=O)N1CCN(c2ncccn2)CC1`, 1.35; in that of `O=C1NC(=O)C2C1C=CC(C(O)Cc1ccccc1)N2Nc1ccc(Cl)cc1Cl` (stereo unspecified), -0.403. Under `CCCCN1CC=CC23O[C@@H]4/C=C\CCC(C)OC(=O)C4[C@H]2C(=O)N(CCCCCO)[C@@H]3C1=O` (stereo partly specified) stands 0.445; under `O=C1[C@H]2C=C(Br)[C@H](C[C@@H]2c2ccccc2)[C@@]12CO2`, 0.366. Turning to `CN1C(=O)C2C=CC(C(O)c3cccs3)N(Nc3ccccc3)C2C1=O` (stereo unspecified), the composite z-score worked out at 0.881. In turn, `COCCOC(=O)N1C(=O)[C@@]2(c3cc(C#CCCO)ccc31)[C@H](C(=O)Nc1nc3ccccc3s1)[C@H]1C(=O)O[C@H](c3ccccc3)[C@H](c3ccccc3)N1[C@@H]2c1ccc(OCCO)cc1` had a composite z-score of 1.54. Under `CC(C)(C)OC(=O)CC[C@@]12N=C(c3ccc(OCCCO)cc3)O[C@@H]1c1ccccc1N(CCS(=O)(=O)c1ccccc1)C2=O` stands 1.07; under `COC(=O)[C@@]1(Cc2ccccc2)[C@H]2c3cc(C(=O)N4CCCC4)n(Cc4nc5ccccc5[nH]4)c3C[C@H]2CN1C(=O)c1ccccc1`, 1.54. In the case of `O=C1OCCC/C=C\[C@H]2OC34C=CCN(Cn5nnc6ccccc65)C(=O)[C@H]3N(CCO)C(=O)[C@@H]4C12` (stereo partly specified) it was -0.614; in that of `COc1cc2c(cc1O)C(C1CC1)N(Cc1cc3c(cc1Br)OCO3)CC2` (stereo unspecified), -0.221. On to `COCCOC(=O)N1C(=O)[C@@]2(c3cc(C#CC4=CCCCC4)ccc31)[C@H](C(=O)N1CCc3cc(OC)c(OC)cc3C1)[C@H]1C(=O)O[C@H](c3ccccc3)[C@H](c3ccccc3)N1[C@@H]2c1ccc(OCCO)cc1`, for which the composite z-score is 1.55. Regarding `Cc1ccc(S[C@]2(C(=O)NC(C)C)CC(=O)N(Cc3ccccc3Cl)[C@@H]2c2ccc(CO)cc2I)cc1`, the composite z-score stood at 1.14.

Consider `COCCOC(=O)N1C(=O)[C@@]2(c3cc(C#CC4=CCCCC4)ccc31)[C@H](C(N)=O)[C@H]1C(=O)O[C@H](c3ccccc3)[C@H](c3ccccc3)N1[C@@H]2c1ccc(OCCO)cc1`, for which the composite z-score stood at 1.54. Under `O=C1C2C=CC(C(O)C(c3ccccc3)c3ccccc3)N(n3cnnc3)C2C(=O)N1Cc1ccccc1` (stereo unspecified) stands 1.44; under `CC(C)(C)OC(=O)CC[C@@]1(C(=O)NCCN2CCOCC2)N=C(c2ccc(OCCCO)cc2)O[C@@H]1c1ccccc1N=[N+]=[N-]`, 1.45; under `CN(C)C(=O)[C@@]1(Cc2ccccc2)N=C(c2ccc(OCCCO)cc2)O[C@H]1c1ccccc1N=[N+]=[N-]`, 1.53. In the case of `Cc1ccc(S[C@]2(C(=O)NCC(F)(F)F)CC(=O)N(C(C)C)[C@@H]2c2ccc(CO)cc2I)cc1` it was -0.466; in that of `CCOc1cc(C(O)C2C=CC3C(=O)N(c4ccccc4)C(=O)C3N2Nc2ccccc2)ccc1O` (stereo unspecified), 0.408. Turning to `C=CCNC(=O)[C@H]1[C@@H]2C(=O)O[C@@H](c3ccccc3)[C@@H](c3ccccc3)N2[C@@H](c2ccc(OCCO)cc2)[C@]12C(=O)N(C(=O)OCCOC)c1ccccc12`, the composite z-score stood at 1.54. In the case of `C=CCN1C(=O)[C@@]2(O[C@@H](CCO)[C@H]([Si](C)(C)c3ccc(OC)cc3)[C@H]2C)c2cc(NC(=O)c3ccc(OC)cc3)ccc21` it was 1.54; in that of `C[C@]1(C(=O)NC2CC2)c2ccccc2C(=O)N(Cc2cc(C(F)(F)F)cc(C(F)(F)F)c2)[C@H]1c1ccc(CO)cc1`, 1.38. Under `CC(C)OC(=O)C=C1C[C@@H](c2ccccc2C(F)(F)F)O[C@@H](c2ccccc2C(F)(F)F)O1` stands 0.494. Compound `CC(C)(C)OC(=O)CC[C@]1(C(=O)O)N=C(c2ccc(OCCCO)cc2)O[C@H]1c1ccccc1N=[N+]=[N-]` registered a composite z-score of 0.938. As to `O=C1OCC=C[C@H]2OC34C=CCN(c5ccc6ccccc6c5)C(=O)[C@H]3N(CCCCCCO)C(=O)[C@@H]4[C@@H]12` (stereo partly specified), the composite z-score is -0.518. Under `COc1cc2c(cc1OC)CN(C(=O)[C@H]1[C@@H]3C(=O)O[C@@H](c4ccccc4)[C@@H](c4ccccc4)N3[C@@H](c3ccc(O)cc3)[C@]13C(=O)Nc1ccc(C#CCNC(N)=O)cc13)CC2` stands 1.01. In the case of `C=CCC(OC(C)=O)[C@@H]1[C@@H](N(Cc2cccc3ccccc23)C(=O)c2ccc(-c3ccccc3)cc2)c2cc(OCCCO)ccc2N1C(=O)Cc1ccc(OC)cc1` (stereo partly specified) it was 0.341. In the case of `COC(=O)c1c(CC[C@@H](CO)NC(=O)N2CCC[C@H]2Cn2cc(-c3ccccn3)nn2)oc(C(C)=O)c1C(=O)OC` it was 0.986. Consider `C=CCNC(=O)[C@@H]1[C@H]2C(=O)O[C@H](c3ccccc3)[C@H](c3ccccc3)N2[C@H](c2ccc(OCCO)cc2)[C@@]12C(=O)Nc1ccc(C#Cc3ccc(OC)cc3)cc12`, for which the composite z-score is 1.55. In turn, `CN1C(=O)C2C=CC(C(O)c3cc(C(F)(F)F)cc(C(F)(F)F)c3)N(N3CCCCC3)C2C1=O` (stereo unspecified) registered a composite z-score of 1.34. In the case of `COCCOC(=O)N1C(=O)[C@@]2(c3cc(C#CCCO)ccc31)[C@H](C(=O)N1CCN(c3ncccn3)CC1)[C@H]1C(=O)O[C@H](c3ccccc3)[C@H](c3ccccc3)N1[C@@H]2c1ccccc1OCCO` it was 1.55.
